This is one part of a sample in which hits are shown more often than they occur.
Dicer inh – inhibitors of Dicer pre-microRNA processing, primary screen, biochemical, cat-ELCCA, chemiluminescence. Endoribonuclease Dicer (Homo sapiens), Q9UPY3. cat-ELCCA pre-miR-21 Dicer processing; active compounds read high. z-score at 25 µM. 47,000 tested, 6% active. AID 1347074, 2019; in the data active means z-score above about 3, passing the limit was not always enough;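 further: plate controls were vehicle for no effect and no enzyme for full effect; higher signal means more uncleaved substrate so more Dicer inhibition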
Active calls of the source: *.

Screening C[N+](C)(CCOc1ccccc1)Cc1ccccc1 returned Dicer inh -0.31.
Screening COc1cc(C2c3c(oc4ccc(F)cc4c3=O)C(=O)N2Cc2ccc(C)cc2)ccc1O (centres undefined) returned Dicer inh 4.8*.
For O=C1C(=O)N(CCCN2CCOCC2)C(c2cccnc2)/C1=C(\O)c1ccc(F)cc1 (centres undefined) the results were Dicer inh 3.5*.
`Cc1ccc(C(C)C)c(OCCCN2C(=O)C(=O)c3cccc(C)c32)c1` gave Dicer inh 0.44.
For CC(C)(C)C(=O)NC(=O)Nc1cc(C(F)(F)F)cc(C(F)(F)F)c1 the results were Dicer inh 1.8.
For O=c1oc(-c2ccccc2Cl)nc2ccc(I)cc12 the results were Dicer inh 2.7.
Screening COc1ccc(O)c(C2=NN3C(C2)c2cccc(OC)c2OC3c2ccsc2)c1 (centres undefined) returned Dicer inh 0.43.
COc1ccc(C2C(C#N)=C(N)Oc3cc(O)ccc32)cc1Cl (centres undefined) was read as Dicer inh -0.57.
Screening CC(C)=CC(=O)Nc1nnc(Sc2ccnc3cc(Cl)ccc23)s1 returned Dicer inh 0.3.
For CSc1nnc2c(n1)OC(c1ccc(C)s1)N(C(C)=O)c1ccccc1-2 (centres undefined) the results were Dicer inh 0.08.
`C/C(=N\O)c1ccn(S(=O)(=O)c2ccc(Cl)cc2)c1` gave Dicer inh 0.09.
`Nc1c(-c2nnnn2-c2ccccc2)cnc2ccccc12` gave Dicer inh 1.2.
Cc1ccccc1Cn1c(NCC2CCCO2)nc2c1c(=O)n(C)c(=O)n2C (centres undefined) was read as Dicer inh 1.7.
`CSC1=N/C(=C\c2cccc(Cl)c2)C(=O)N1N(C)C` gave Dicer inh 0.72.
`COc1ccc(NC(=S)N2N=C3c4ccccc4CCC3C2c2ccc(F)cc2)cc1` (centres undefined) gave Dicer inh 0.71.
For O=c1c(Cc2ccccc2)c(O)c2ccccc2n1-c1ccccc1 the results were Dicer inh 4*.
`COC(=O)c1c(-c2c(Cl)cccc2Cl)noc1NC(=O)NN1CCOCC1` gave Dicer inh -1.8.
`COc1ccc(OCCSc2nc(C)cc(=O)[nH]2)cc1` gave Dicer inh -0.39.
For CCOC(=O)c1snc2c(=O)[nH]cnc12 the results were Dicer inh 2.2.
O=C(NC1CCCC1)c1cc2n(n1)C(C(F)(F)F)CC(c1ccccc1)N2 (centres undefined) was read as Dicer inh -0.58.
O=C(Nc1ncc(Cc2ccccc2Cl)s1)c1cc2ccccc2c(=O)o1 was read as Dicer inh 0.03.
For O=C(CCc1ccncc1)NNC(=O)N1Cc2ccccc2Oc2ccc(Cl)cc21 the results were Dicer inh 3.1*.
`Cc1c(C)c(C)c(S(=O)(=O)Oc2cccnc2)c(C)c1C` gave Dicer inh 3.8*.
Screening CC(C)CCOc1ccc(C2(C)NC(=O)NC2=O)cc1 (centres undefined) returned Dicer inh 0.14.
O=C(Oc1ccc2c(c1)oc(=O)c1ccccc12)c1ccco1 was read as Dicer inh -0.17.
For Nc1c2c(=O)[nH]c(O)cc2nn1-c1ccccc1 the results were Dicer inh -2.5.
Clc1ccc(-c2nnc(-c3ccccc3)o2)cc1 was read as Dicer inh 1.1.
`CC1CC(OC(=O)C(O)c2ccccc2)CC(C)(C)N1C` (centres undefined) gave Dicer inh 0.92.
Screening Cc1cccc(C2CC(c3ccc(Cl)cc3)Nc3nc(N)nn32)c1 (centres undefined) returned Dicer inh -1.1.
Screening CCOC(=O)C1=C(C)Nc2ncnn2C1c1ccc(OC)c(OC)c1 (centres undefined) returned Dicer inh 0.01.
For OCCCNc1ncnc2c1sc1nc(-c3ccccc3)c3c(c12)CCCC3 the results were Dicer inh -0.45.
For COc1ccc(NC(=O)c2ccc([N+](=O)[O-])o2)cc1 the results were Dicer inh 1.9.
For CC(=O)c1nn(-c2ccccc2)cc1C#N the results were Dicer inh 0.09.
Screening Cc1cc(C(C)(C)C)cc(S(=O)(=O)Nc2ccc(O)c(Sc3ncn[nH]3)c2)c1C returned Dicer inh 8.2.
Screening CCOc1ccc(Cl)cc1S(=O)(=O)NCc1ccccn1 returned Dicer inh 0.45.
For CS(=O)(=O)c1sc(C#N)c2c1C(=O)CCC2 the results were Dicer inh 0.08.
For Cc1cc(S(=O)(=O)N2CCN=C2c2ccccc2)ccc1F the results were Dicer inh 0.97.
`O=C(CSc1nnc2sc3ccccc3n12)Nc1nc2c(s1)CCCC2` gave Dicer inh 2.8.
Screening O=C(CSC1=NCCS1)Nc1nccs1 returned Dicer inh 4*.
Screening O=[N+]([O-])c1cc(Cc2cc([N+](=O)[O-])cc(C(F)(F)F)c2)cc(C(F)(F)F)c1 returned Dicer inh -1.2.
Screening Cc1ccc(SCc2ccccc2-c2nc3ccccc3[nH]2)cc1 returned Dicer inh -1.4.
`COc1ccc(OCCC(=O)N/N=C/C=C/c2ccccc2)cc1` gave Dicer inh 0.85.
COC(=O)CC1(C(=O)OC)Oc2ccc(Br)cc2C(=O)N1c1cccc(Cl)c1Cl (centres undefined) was read as Dicer inh -0.08.
`CCN(/C=C/c1nnnn1-c1ccc(Cl)cc1)c1ccccc1` gave Dicer inh 3.2*.
